High-throughput results: PubChem BioAssay, Buhrlage Lab, Dana-Farber Cancer Institute and Novartis Institutes for BioMedical Research (Cambridge, Mass)
Hits are enriched below; roughly 13% of the tested compounds scored in any of these assays.
USP10 inh = blocks human USP10 ubiquitin-rhodamine cleavage; inhibition, % at 20 µM; AID 1645856; Q14694; 47,000 tested, 1.1% active; purified USP10, Ub-rhodamine fluorescence, 60 min
USP17 block = human USP17-like deubiquitinase inhibition; purified USP17, Ub-rhodamine cleavage fluorescence, 3 h; inhibition, % at 50 µM; 47,000 tested, 6.5% active; AID 1645855
USP8 inh = human USP8 deubiquitinase inhibition. inhibition, % at 20 µM. P40818. purified USP8, Ub-rhodamine cleavage fluorescence, 30 min. AID 1645853. 47,000 tested, 4.2% active
UCHL1 block = blocks human UCHL1 ubiquitin-rhodamine cleavage; P09936; purified UCHL1, Ub-rhodamine cleavage fluorescence; inhibition, % at 20 µM; 47,000 tested, 0.2% active; AID 1645859
USP7 inh = inhibitors of human USP7 deubiquitinase; Q93009; purified USP7, Ub-rhodamine cleavage fluorescence; 47,000 tested, 0.3% active; inhibition, % at 20 µM
USP30 block = inhibitors of human USP30 deubiquitinase; inhibition, % at 25 µM; 47,000 tested, 5.3% active; purified USP30, Ub-rhodamine cleavage fluorescence
Target sequence (Q70CQ3 whole entry, looked up): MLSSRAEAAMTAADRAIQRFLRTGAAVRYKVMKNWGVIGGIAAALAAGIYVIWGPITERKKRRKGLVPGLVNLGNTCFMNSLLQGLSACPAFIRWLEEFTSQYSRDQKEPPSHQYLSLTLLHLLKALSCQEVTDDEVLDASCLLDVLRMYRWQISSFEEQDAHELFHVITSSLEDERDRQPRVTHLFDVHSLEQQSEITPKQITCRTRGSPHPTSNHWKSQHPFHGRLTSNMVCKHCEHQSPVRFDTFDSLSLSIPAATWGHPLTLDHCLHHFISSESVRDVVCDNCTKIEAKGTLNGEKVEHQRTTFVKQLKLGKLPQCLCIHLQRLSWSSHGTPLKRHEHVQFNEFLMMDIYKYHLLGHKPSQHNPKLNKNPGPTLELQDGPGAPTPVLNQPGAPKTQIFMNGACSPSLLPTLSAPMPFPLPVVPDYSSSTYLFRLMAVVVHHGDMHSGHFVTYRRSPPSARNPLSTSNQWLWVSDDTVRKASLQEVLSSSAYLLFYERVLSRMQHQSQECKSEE
A number is an active result; . = inactive; / = not tested or not shown. Rule as the data show it: active = inhibition above about 30%; inactive = the rest.

SMILES | USP10 inh | USP17 block | USP8 inh | UCHL1 block | USP7 inh | USP30 block
O=C1CN(C(=O)COc2ccccc2)C(c2ccccc2)c2cc(Br)ccc2N1 (configuration not stated) | . | . | . | . | . | /
Cc1ccc(CNc2nc3nc(C)c(CCC(=O)NCc4ccccc4)c(=O)n3[nH]2)cc1 | . | . | . | . | . | .
Cn1c(CCN2CCN(c3ccc(F)cc3)CC2)nc2cc(NC(=O)c3ccc(Cl)cc3)ccc21 | . | 33 | 37 | . | . | 36
O=C(COc1ccc(F)cc1)Nc1noc(-c2ccccc2)n1 | . | 63 | . | . | . | 74
Cc1ccc2nc(CNC(=O)c3ccccc3-c3nc(-c4ccc(F)cc4)no3)[nH]c2c1 | . | 77.6 | . | . | . | .
Cc1ccc(CNC(=O)c2ccc(-c3cncnc3)nc2)cc1 | . | . | . | . | . | .
CCc1ccc2nc(NC(=O)c3ccc(=O)[nH]c3)sc2c1 | . | 33.3 | . | . | . | .
Fc1ccc(-c2cnc(N3CCN(c4ccccn4)CC3)nc2)cc1 | . | . | . | . | . | 30.7
COc1ccc(CC(=O)N2CC(=O)Nc3ccc(Br)cc3C2c2ccccc2)cc1 (configuration not stated) | . | . | . | . | . | 38
COc1cccc2cc(C(=O)Nc3ccc4c(c3)OCCO4)oc12 | . | . | . | . | . | .
Clc1ccccc1-c1cnc2sc(NCCc3ccccn3)nn12 | . | . | . | . | . | 33.2
CC(=O)Nc1ccc(-n2nnc(C(=O)NC3CC3)n2)cc1 | . | . | . | . | . | .
O=c1c2oc3ccccc3c2ncn1CCCn1ccnc1 | . | . | . | . | . | .
O=C(C1CCC1)N1CCC(c2nc3c(nnn3Cc3ccccc3Cl)c(=O)[nH]2)CC1 | . | . | . | . | . | 32
COc1ccccc1-c1nnc2sc(COc3ccc(F)cc3)nn12 | . | . | . | . | . | /
Cc1c(C(=O)N2CCCCCC2)oc2ccc3c(c12)C(O)CC1(CCCCC1)O3 (configuration not stated) | . | . | . | . | . | .
Cc1cc(C)c(NC(=O)Cc2sc(Nc3ccc(C)c(C)c3)nc2O)c(C)c1 | 35.4 | . | 67.3 | . | . | .
O=C(COc1ccc(Br)cc1)Oc1ccc(-n2cnnn2)cc1 | . | . | . | . | . | .
COc1cccc(-c2cc3ccccn3c2C(=O)c2cccc(C)c2)c1 | . | . | . | . | . | .
Cc1c(-c2ccc(C#N)cc2)oc2ccc(Br)cc2c1=O | . | 70 | . | . | . | .
Cc1c(C)n(-c2ccccc2)c2ncn(CC(=O)N3CCOCC3)c(=O)c12 | . | . | . | . | . | .
O=C(Nc1ccc(Cl)cn1)c1nn(C2CCS(=O)(=O)C2)c2c1CCCC2 (configuration not stated) | . | 38.2 | . | . | . | .
CCn1c(=O)n(CC(=O)Nc2ccc3c(c2)OCO3)c(=O)c2ccccc21 | . | . | . | . | . | .
COc1ccc(OC)c(NC(=O)Cn2c(=O)n(C3CCCCC3)c(=O)c3ccccc32)c1 | 43 | . | . | . | . | .
Cc1ccc(NC(=O)Nc2ccc(C)n(CC(=O)Nc3ccc(C)cc3C)c2=O)cc1 | 63.1 | 78.7 | 68.9 | . | 37.4 | 73.5
SMILES | USP10 inh | USP17 block | USP8 inh | UCHL1 block | USP7 inh | USP30 block
Cc1nc2c(c(=O)[nH]1)CC[C@@H]1CN(C(=O)C3CCCCC3)C[C@H]21 | . | . | . | . | . | .
CC(=O)N(O)[C@@H]1c2cc(C#N)ccc2OC(C)(C)[C@H]1O | . | . | 33.9 | . | . | .
Cc1nnc(-c2nnc(NCc3ccccc3F)c3ccccc23)o1 | . | . | . | . | . | .
CCOc1ccccc1C(=O)Nc1cc2c3c(c1)C(C)C(=O)N3CCC2 (configuration not stated) | . | . | . | . | . | .
CCOc1ccc(C(=O)Oc2ccc(-n3cnnn3)cc2)cc1 | . | . | 32.8 | . | . | .
Cc1cccc(CNC(=O)Cn2c(=O)c(C)nc3cc(C)c(C)cc32)c1 | . | . | 32.5 | . | . | .
CC(C)n1c(CC2CCN(C(=O)c3cc(-c4ccccc4)n[nH]3)C2)nc2cccnc21 (configuration not stated) | . | . | . | . | . | .
Cc1cc(-c2cnc(N3CCSCC3)nc2[C@@H]2CCCO2)on1 | . | . | . | . | . | 32.6
CCCNC(=O)C1(Cc2ccccc2-c2cccnc2)CCOCC1 | . | . | . | . | . | .
